Results taken from PubChem BioAssay AID1347417 (National Center for Advancing Translational Sciences (NCATS), 2020).
About 5,300 (4.4%) of roughly 120,000 compounds were called active. Roughly 22% stayed inconclusive and do not appear here. The list comes from a sample in which actives are over-represented; it also holds similar structures and randomly drawn compounds. Unmarked numbers belong to inactive results. Calls come from the whole dose curve; as a rule, active = well fitted inhibition curve with a large enough effect; inconclusive = small, poorly fitted or top-dose-only effect; inactive = no such curve, though single readings can be large or run the other way.

experiment: qHTS Primary assay for Inhibitors of Plasmodium falciparum Dd2 growth in vitro; note: nearly all actives have a fitted effect of over 65% in size;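 for activity, negative = inhibition: plate controls were DMSO vehicle for no effect and reference drug for full effect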; conditions: P. falciparum Dd2 growth, SYBR Green, 72 h; series mostly up to 28.9 µM; activity, negative = inhibition: at the top concentration
From the text: Malaria, a parasitic disease spread to humans through the bite of a Plasmodium infected Anopheles mosquito, continues to be a global health burden affecting millions of people, with an estimated 228 million cases and 405,000 deaths in 2018. Concerns about safety and limitations of current antimalarial treatments strongly emphasize the need to develop new therapeutic options. The scarce number of chemotypes and validated drug targets with efficacy against the liver stage, have hindered development of new antimalarials. To address this, a chemoprophylactic drug discovery effort was conducted through a combined phenotypic high-throughput asexual blood stage and liver stage screen, providing a robust foundation to identify liver-stage active lead chemotypes. Compounds were initially screened against Plasmodium falciparum Dd2 strain parasites using a in vitro SYBRGreen-1 based 72 hr proliferation assay to identify novel chemotypes to advance to liver stage assays. NIH/NCATS Early Translation Branch Assay Submitter (PI): Anton Simeonov Ph.D.
Malaria-vivax Assay Protocol: PROTOCOL TABLE (as described by Inglese et al., 2007) SEQUENCE No. (e.g., 1, 2, 3, etc.); […] (e.g., Cells, Incubation, Reagent, etc.); VALUE; DESCRIPTION SEQUENCE, Parameter, Description 1; Reagent; 3 uL complete malaria growth medium, 1536 TC treated Black clear bottom plate 2; Controls; 23 nL positive control artesunate (300 nM final) to column 1; Neutral control DMSO to columns 2-4 3; Compound; 23 nL of compounds in dose response concentration (29 uM to 0.5 nM final) 4; Reagent; 5 uL malaria infected red blood cells (2.5% hematocrit final, 0.3% parasitemia 5; Time; 72 hours at 37C (5% O2, 5% CO2, 90% N2; 95% Rh) 6; Reagent; 2 uL lysis buffer/SYBRGreen-1, 25 sec shake immediately following dispense 7; Time; ~16 hours at 37C (5% O2, 5% CO2, 90% N2; 95% Rh) 8; Detector; EnVision (PerkinElmer) bottom read at 485/14nm excitation and 535/25 nm emission NOTES (numbers refer to sequence above): 1; Complete Malaria Growth Media: 1X RPMI-1640 w/L-glutamine, 5.5g/L Albumax II, 367 uM Hypoxanthine, 25 mM HEPES, 0.25% Sodium Bicarbonate, 35 uM Gentamicin sulfate 2; Controls were added using the Kalypsis Pintool (Wako USA) equipped with 1536 pinhead 3; Compounds were added in a 7-point, titration with a high final concentration of 29 uM by Pintool from seven inter-plate titrations of library plates and two DMSO control plates at the beginning and end (see Yasgar et al., 2008). 4; Red blood cells infected with Plasmodium falciparum Dd2 parasites were used. 6; Lysis buffer: 20 mM Tris-HCl, 10 mM EDTA, 0.16% Saponin, 1.6% Triton-X, 10X SYBR Green. REFERENCE: Inglese J, Shamu CE, Guy RK. 2007. Reporting data from high-throughput screening of small-molecule libraries. Nat Chem Biol. doi:10.1038/nchembio0807-438 Yasgar A, Shinn P, Jadhav A, Auld D, Michael S, Zheng W, Austin CP, Inglese J, Simeonov A. 2008. Compound Management for Quantitative High-Throughput Screening. J Lab Autom 13:79-89. doi:10.1016/j.jala.2007.12.004
Potency is the fitted concentration of half-maximal effect.

Row | SMILES | activity, negative = inhibition | Potency | outcome
1 | COc1ccc(-c2ccc3ncn(Cc4ccccc4)c(=O)c3n2)cc1OC | – | – | inactive [at 44.1 µM]
2 | CCCn1c2ccccc2c2cnn(CC(=O)N(C)c3ccccc3CC)c(=O)c21 | -15% | – | –
3 | COc1cc(-c2ccnc3nc(C4CC4)nn23)cc(OC)c1OC | – | – | inactive
4 | O=C(CCc1cccnc1)N1CCc2c(n(CCOc3ccccc3)n(-c3ccccc3)c2=O)C1 | 9.6% | – | –
5 | O=C(C1CCCC1)N1CC2(CCCN(C3CCCCC3)C2)Cc2ccccc21 (stereo not drawn) | – | 7.94 µM (active) | –
6 | COCc1nncn1C1CCN(C(=O)c2ccccc2OC(F)(F)F)CC1 | – | 10 µM (active) | –
7 | CCOc1ccccc1N(CC)C(=O)c1cc2ccc3cccnc3c2[nH]1 | – | 12.6 µM (active) | –
8 | COC(=O)[C@@H](Cc1cccnc1)NC(=O)[C@H]1CN(S(=O)(=O)c2ccccc2)CCN1C(=O)N1CCOCC1 | -6.53% | – | –
9 | Cc1ccc(C(=O)NC[C@H]2C[C@@H]3CCN2C[C@@H]3c2cc(-c3ccco3)nc(C)n2)cc1 | – | 3.55 µM (active) | –
10 | C=CCN(C)C[C@H]1CN2CC[C@H]1C[C@@H]2CNC(=O)Nc1cccc(SC)c1 | -1.33% [at 44.1 µM] | – | –
11 | CCn1cc(-c2ccc(C)cc2)cc1C(=O)NCc1cccnc1 | -8.65% | – | –
12 | c1ccc2c(c1)CCN2C1CN(Cc2cccc3ccccc23)C1 | -22% | – | –
13 | O=C(NCC1(COc2cccnc2)C[C@@H](O)[C@@H](O)C1)C1CCCC1 (stereo partly drawn) | 9.87% [at 44.1 µM] | – | –
14 | Cc1cc(N2CCCC(Cn3cc(Cc4ccccc4)nn3)C2)nc(N)n1 (stereo not drawn) | – | 12.6 µM (active) | –
15 | CC(C)c1nnsc1CN1CCn2nc(CCC(=O)N3CCCC3)cc2C1 | -17% | – | –
16 | O=C(N[C@@H]1C[C@H](Cn2cc(CN3CCS(=O)(=O)CC3)nn2)[C@@H](O)[C@H]1O)c1cnccn1 | -2.17% | – | –
17 | Cn1cnc(S(=O)(=O)N2[C@H]3CC[C@@H]2c2cnc(-c4ccc(F)cc4)nc2C3)c1 | 29.6% | – | –
18 | Cc1cccc(CN2CCc3ncc(C(=O)NCc4ccccc4)n3CC2)n1 | 9.88% [at 44.1 µM] | – | –
19 | COc1ccc(N2C(=O)C3(CCCCC3)C2C(=O)NCCc2ccncc2)cc1 (stereo not drawn) | 9.99% | – | –
20 | COc1ccc(C2Sc3ccccc3NC3=C2C(=O)c2ccccc23)c(OC)c1OC (stereo not drawn) | – | 0.316 µM (active) | –
21 | CC(C)(O)CCc1ccc(C(=O)N2CCOc3ccc(Cl)cc3C2)cc1 | -18.6% | – | –

Row | SMILES | activity, negative = inhibition | Potency | outcome
22 | N#Cc1ccc(S(=O)(=O)NC2CCc3nn(CC4CC4)c(=O)n3CC2)cc1 (stereo not drawn) | 5.54% | – | –
23 | COc1ccc(S(=O)(=O)N[C@H]2C[C@H]3C(=O)NC[C@@H](CCC(=O)N4CCc5ccccc54)N3C2)cc1 | -28.7% | – | –
24 | Cc1ccccc1CNC(=O)c1ccc(NC(=O)N2CCCCc3ccccc32)cc1 | 48% | – | –
25 | CCOC(=O)c1c(NC(=O)c2cc(-c3ccc(Cl)cc3)on2)sc2c1CCCC2 | – | – | inactive
26 | COc1ccc(C(=O)NC2CCN(c3cc(-c4cccs4)[nH]n3)C2)cc1F (stereo not drawn) | -11.2% | – | –
27 | C=CCNC(=O)N1CC[C@H]2CC(=O)N(c3ccccc3)CC[C@H]2C1 | -10.2% [at 44.1 µM] | – | –
28 | C=CCN1CC2(CCC1=O)CCN(C(=O)[C@H](N)Cc1ccccc1)CC2 | -4.26% | – | –
29 | COc1ccc(C(=O)N2CCCOCCNC(=O)CC2)c(OC)n1 | 5.64% | – | –
30 | CCOc1ccc(C(=O)N2CCCC(c3noc(COC)n3)C2)cc1 (stereo not drawn) | 57% | – | –
31 | CCC1=Nc2cc(C(=O)NCC(C)c3ccccc3)ccc2Sc2ccc(C)cc21 (stereo not drawn) | – | 11.2 µM (active) | –
32 | Cn1c(=O)c(=O)n(C)c2cc(NC(=O)c3ccccc3Br)ccc21 | -8.31% | – | –
33 | CN1c2cc(C(=O)NCc3ccccc3Br)ccc2C(=O)N2CCCCC21 (stereo not drawn) | – | 7.08 µM (active) | –
34 | CCCN(CC1CCOC1)S(=O)(=O)c1ccc2c(c1)CCCC2 (stereo not drawn) | 7.48% [at 5.79 µM] | – | –
35 | Cc1ccc(N2CCN(C(=O)c3ccc4c(c3)N(C)C3CCCCCN3C4=O)CC2)cc1 (stereo not drawn) | – | – | inactive
36 | CSc1oc(-c2cccs2)nc1S(=O)(=O)c1ccc(Br)cc1 | 6.08% | – | –
37 | NC(=O)Cn1ccc2cc(OCC3CCN(c4cnccn4)CC3)cnc21 | – | – | inactive [at 44.1 µM]
38 | Cc1nn(CC(=O)NCC2CCCO2)c(=O)c2nc(C(C)C)sc12 (stereo not drawn) | -21.8% | – | –
39 | CCn1ncnc1C(C)NC1CCC2(CCNCC2)CC1 (stereo not drawn) | 29.3% | – | –
40 | N#Cc1cccc(CN2C[C@H](O)C[C@H]2c2nc(-c3ccccn3)no2)c1 | 9.29% [at 44.1 µM] | – | –
41 | CCC(CC)c1cc([C@H]2CN3CC[C@H]2C[C@@H]3CNC(=O)NCc2ccccc2)nc(-c2ccncc2)n1 | – | 0.631 µM (active) | –
42 | Cc1c(Cl)cccc1NC(=O)CCS(=O)(=O)c1ccc2c(c1)oc(=O)n2C | – | 3.16 µM (active) | –

Row | SMILES | activity, negative = inhibition | Potency | outcome
43 | COCc1nncn1C1CCN(C(=O)c2ccccc2F)CC1 | -7.03% | – | –
44 | COc1ccccc1-c1cc([C@H]2CN3CC[C@H]2C[C@@H]3CNC(=O)c2ccco2)nc(C)n1 | – | 10 µM (active) | –
45 | Cc1ccc(NC(=O)c2cnc(-c3ccccc3)nc2-c2ccncc2)cc1C | -4.94% | – | –
46 | N#CCCN1CCN(C(=O)c2cn3ccnc(-c4ccccc4)c3n2)CC1 | -19.8% | – | –
47 | O=C(CN1CC2CC(C1)[C@H]1CCCC(=O)N1C2)N1CCN(c2ccccn2)CC1 (stereo partly drawn) | -18.1% | – | –
48 | CCOc1ccc(NC(=O)N2c3ccccc3CC2c2noc(C3CCOCC3)n2)cc1 (stereo not drawn) | -12.3% | – | –
49 | O=C(c1ccccc1)N1CCOc2ccc(CN3CCc4ccccc4C3)cc2C1 | – | 7.94 µM (active) | –
50 | COC(=O)c1c(NC(=O)c2ccccc2)c2cc(NC(C)C)cnc2n1CC1CCCO1 (stereo not drawn) | 4.39% | – | –
51 | Cc1ccc(N2Cc3c(NCCCOC(C)C)ncnc3N(C)CC2=O)cc1 | -0.704% | – | –
52 | O=C1CCN(Cc2ccc3c(c2)CCO3)CCOCCN1 | 2.37% | – | –
53 | Cc1cc(=O)n(CC(=O)Nc2cccc([N+](=O)[O-])c2)c(-n2nc(C)cc2C)n1 | 10.6% | – | –
54 | CC(C)N1C[C@H](O)C[C@H]1c1nnc2n1CCN(C(=O)CCCc1ccccc1)C2 | – | – | inactive; activator; fitted 3.9811 uM
55 | COC[C@H]1CCCN1Cc1nc(C2(O)CCN(C(=O)C3CCOCC3)CC2)cs1 | 4.46% [at 44.1 µM] | – | –
56 | COc1ccccc1C(=O)Nc1ccc2c(c1)CN(Cc1ccccc1)C(=O)C(C)O2 (stereo not drawn) | – | – | inactive
57 | Cc1ccc(CNC(=O)c2ccc(OC3CCN(S(C)(=O)=O)CC3)c(Cl)c2)s1 | – | – | inactive
58 | COc1ccc(/C=C/c2nc(C#N)c(NCc3ccc(F)cc3)o2)cc1OC | – | – | inactive; activator; fitted 1.9953 uM
59 | COC(=O)c1ccc(NC(=O)N2[C@H]3CC[C@@H]2c2cnc(-c4ccc(F)cc4)nc2C3)cc1 | – | 7.08 µM (active) | –
60 | Fc1ccc(-c2nc(Nc3cccc(Cl)c3)nc3c2COc2ccccc2-3)cc1 | – | 11.2 µM (active) | –
61 | Cc1cn2nc(C(=O)N3CCC(NC(=O)c4ccc(C#N)cc4)CC3)cc2c(=O)[nH]1 | -37.5% | – | –
62 | O=[S+]1([O-])NCC2(CCCN(Cc3ccncc3)C2)Oc2ncccc21 (stereo not drawn) | 116% | – | –
63 | CCC1(N2CCN(C(=O)c3ccc(C(F)(F)F)s3)CC2)CCN(C(=O)NC)C1 (stereo not drawn) | – | – | inactive
